From PubChem BioAssay (NCATS)
Results filed as inconclusive are left out. The source made the active and inactive calls. Unless noted, calls come from the whole dose curve.

How the values were obtained:
[1] = Cell Viability - BJ (AID 421); settings: BJ fibroblast viability, qHTS;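 note: potency is the fitted concentration of half-maximal effect; cells exposed to compound for 40 hours at 37 °C before readout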
Outline: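 Quantitative HTS: ATP depletion in BJ cells after 40 hr compound exposure in complete culture medium, detected with CellTiter-Glo; AC50 from standard Hill fits.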

[2] = Cell Viability - Jurkat (AID 426;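 active = dose-dependent loss of cell ATP signal giving a full or clear fitted curve, ranked by lower potency value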; note: potency is the fitted concentration of half-maximal effect); settings: qHTS
Outline: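 qHTS, 1536-well; Jurkat E6-1, 5000 cells/well, complete medium; cpd 40 hr, 37 °C; CellTiter-Glo 20 min RT; luminescence. AC50 by Hill fit.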

[3] = Cell Viability - Hek293 (AID 427;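 active = compounds whose dose-response curve shows a full or clear partial loss of cell viability, called from curve shape rather than a numeric limit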;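 note: potency is the fitted concentration of half-maximal effect; cells exposed to compound for 40 hours at 37 °C before reading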); settings: qHTS
Outline: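 AC50 values derive from Hill-modelled concentration-response of ATP-based luminescence, normalized between DMSO-only and 100 uM tamoxifen controls. Cells were exposed in complete culture medium for 40 hr at 37 °C before detection.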

[4] = Cell Viability - HepG2 (AID 433); settings: qHTS;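 note: potency is the fitted concentration of half-maximal effect; potency for ATP loss meaning cytotoxicity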
Outline: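 Read-out is luciferase-based quantitation of cellular ATP as a measure of viable HepG2 cells after 40 h treatment at 37 °C. Signal decrease is scaled between DMSO-only and 100 uM tamoxifen controls, with AC50 fitted by the Hill equation.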

[5] = Cell Viability - MRC5 (AID 434); settings: MRC5 lung fibroblast viability, qHTS;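 note: potency is the fitted concentration of half-maximal effect; potency reflects cytotoxicity seen as loss of intracellular ATP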
Outline: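 MRC5 normal human lung fibroblasts (1500/well) were treated with compounds for 40 hr at 37 °C in complete medium, and viable cells were measured as intracellular ATP by CellTiter-Glo luminescence. AC50 came from Hill fits, normalized to DMSO and 100 uM tamoxifen.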

[6] = Cell Viability - SK-N-SH (AID 435); settings: SK-N-SH neuroblastoma cell viability qHTS;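 note: potency is the fitted concentration of half-maximal effect; compound exposure lasted 40 h at 37 °C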
Outline: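 Luminescent ATP signal served as the viability read-out after 40 hours of compound treatment of human neuroblastoma SK-N-SH cells. Concentration-response data, scaled between DMSO and 100 uM tamoxifen, gave AC50 values by standard Hill modeling.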

[7] = molecular target: Mitogen-activated protein kinase 10 (Mus musculus) (UniProt Q61831); assay: JNK3 AlphaScreen Assay (AID 530; active = well fitted curve in either direction with a large enough effect, not every such curve was filed as active;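 note: kinase came from lysate of stimulated human HepG2 cells; signal reports phosphorylation of biotinylated GST-cJun 1-79 at Ser73 with 10 µM ATP; % is set by controls: 0 for no effect and ±100 for the full control effect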); settings: JNK3 lysate, c-Jun phosphorylation; series mostly up to 57.1 µM
Outline: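 Inhibitors reduce antibody binding to phosphorylated biotin-cJun, lowering AlphaScreen luminescence. Lysates from HepG2 cells pre-activated by IL-1beta plus TNF-alpha supplied JNK3; compounds were titrated.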

[8] = Cell Viability - N2a (AID 540; active = well fitted curve in the direction sought with a large enough effect; an effect the other way counts as inactive or inconclusive;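 note: plate controls were DMSO alone for no effect and tamoxifen control for full effect; nearly all actives have a fitted effect of over 45% in size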); settings: N2a mouse neuroblastoma cell viability; activity change, negative = cytotoxicity: at 92.2 µM (top of the series)
Outline: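 Luminescent ATP signal (CellTiter-Glo, 20 min at room temperature) served as the viability read-out after N2a cells were treated with compounds for 40 hours at 37 °C. Concentration-response data were fitted to the Hill equation for AC50.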

[9] = Cell Viability - NIH 3T3 (AID 541; active = well fitted curve in the direction sought with a large enough effect; an effect the other way counts as inactive or inconclusive;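 note: plate controls were DMSO alone for no effect and tamoxifen positive control for full effect; nearly all actives have a fitted effect of over 25% in size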); settings: NIH 3T3 cell viability, qHTS; activity change, negative = cytotoxicity: at 92.2 µM (top of the series)
Outline: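 Luminescent ATP signal (CellTiter-Glo) served as the viability read-out after NIH 3T3 cells were exposed to compounds over a concentration range for 40 hr at 37 °C. Hill-equation modelling of concentration-response data gave AC50.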

[10] = Cell Viability - HUV-EC-C (AID 542; active = well fitted curve in the direction sought with a large enough effect; an effect the other way counts as inactive or inconclusive; note: % is set by controls: 0 for no effect and ±100 for the full control effect; nearly all actives have a fitted effect of over 35% in size); settings: HUV-EC-C endothelial cell viability, qHTS; series mostly up to 92.2 µM
Outline: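 qHTS cytotoxicity: HUV-EC-C, 1000 cells/well, 5 hr settle, compound 40 hr 37 °C, CellTiter-Glo, luminescence. AC50 via Hill equation.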

CCOc1ccccc1N
inactive: Potency [1] > 92 µM | Potency [2] > 92 µM | Potency [3] > 92 µM | Potency [4] > 92 µM | Potency [5] > 92 µM | Potency [6] > 92 µM | outcome [7] | activity change, negative = cytotoxicity [8] 1.87% | Potency [9] | Potency [10]

C1CCCC1
inactive: Potency [1] > 92 µM | Potency [2] > 92 µM | Potency [3] > 92 µM | Potency [4] > 92 µM | Potency [5] > 92 µM | Potency [6] > 92 µM | outcome [7] | activity change, negative = cytotoxicity [8] 7.78% | Potency [9] | Potency [10]

CCCC(C)CO (stereo not given)
inactive: Potency [1] > 92 µM | Potency [2] > 92 µM | Potency [3] > 92 µM | Potency [4] > 92 µM | Potency [5] > 92 µM | Potency [6] > 92 µM | outcome [7] | activity change, negative = cytotoxicity [8] 3.82% | Potency [9] | Potency [10]

CN(C)c1cccc(O)c1
inactive: Potency [1] > 92 µM | Potency [2] > 92 µM | Potency [3] > 92 µM | Potency [4] > 92 µM | Potency [5] > 92 µM | Potency [6] > 92 µM | outcome [7] | activity change, negative = cytotoxicity [8] -1.51% | Potency [9] | Potency [10]

Cc1ccc2ncccc2c1
inactive: Potency [1] > 92 µM | Potency [2] > 92 µM | Potency [3] > 92 µM | Potency [4] > 92 µM | Potency [5] > 92 µM | Potency [6] > 92 µM | outcome [7] | activity change, negative = cytotoxicity [8] 3.92% | Potency [9] | Potency [10]

Cc1ccco1
inactive: Potency [1] > 92 µM | Potency [2] > 92 µM | Potency [3] > 92 µM | Potency [4] > 92 µM | Potency [5] > 92 µM | Potency [6] > 92 µM | outcome [7] | activity change, negative = cytotoxicity [8] 0.379% | Potency [9] | Potency [10]

O=C(O)c1ccc(CO)o1
inactive: Potency [1] > 92 µM | Potency [2] > 92 µM | Potency [3] > 92 µM | Potency [4] > 92 µM | Potency [5] > 92 µM | Potency [6] > 92 µM | outcome [7] | activity change, negative = cytotoxicity [8] -2.4% | Potency [9] | Potency [10]

Cc1cccc2ccccc12
inactive: Potency [1] > 92 µM | Potency [2] > 92 µM | Potency [3] > 92 µM | Potency [4] > 92 µM | Potency [5] > 92 µM | Potency [6] > 92 µM | outcome [7] | activity change, negative = cytotoxicity [8] -4.08% | Potency [9] | Potency [10]

O=[N+]([O-])c1ccc(NCCO)c(OCCO)c1
inactive: Potency [1] > 92 µM | Potency [2] > 92 µM | Potency [3] > 92 µM | Potency [4] > 92 µM | Potency [5] > 92 µM | Potency [6] > 92 µM | outcome [7] | activity change, negative = cytotoxicity [8] -0.601% | Potency [9] | Potency [10]

O=c1[nH][nH]c(=O)c2cc([N+](=O)[O-])ccc12
inactive: Potency [1] > 92 µM | Potency [2] > 92 µM | Potency [3] > 92 µM | Potency [4] > 92 µM | Potency [5] > 92 µM | Potency [6] > 92 µM | outcome [7] | activity change, negative = cytotoxicity [8] 11.9% | Potency [9] | Potency [10]

CCCCCCC=O
inactive: Potency [1] > 92 µM | Potency [2] > 92 µM | Potency [3] > 92 µM | Potency [4] > 92 µM | Potency [5] > 92 µM | Potency [6] > 92 µM | outcome [7] | activity change, negative = cytotoxicity [8] -2.45% | Potency [9] | Potency [10]

Nc1c(Cl)cc(Cl)cc1Cl
inactive: Potency [1] > 92 µM | Potency [2] > 92 µM | Potency [3] > 92 µM | Potency [4] > 92 µM | Potency [5] > 92 µM | Potency [6] > 92 µM | outcome [7] | activity change, negative = cytotoxicity [8] -11.7% | Potency [9] | Potency [10]

CNc1ccccc1
inactive: Potency [1] > 92 µM | Potency [2] > 92 µM | Potency [3] > 92 µM | Potency [4] > 92 µM | Potency [5] > 92 µM | Potency [6] > 92 µM | outcome [7] | activity change, negative = cytotoxicity [8] -12.9% | Potency [9] | Potency [10]

Nc1ccc(F)cc1F
inactive: Potency [1] > 92 µM | Potency [2] > 92 µM | Potency [3] > 92 µM | Potency [4] > 92 µM | Potency [5] > 92 µM | Potency [6] > 92 µM | outcome [7] | activity change, negative = cytotoxicity [8] -8.92% | Potency [9] | Potency [10]

Cc1cccc(C)c1[N+](=O)[O-]
inactive: Potency [1] > 92 µM | Potency [2] > 92 µM | Potency [3] > 92 µM | Potency [4] > 92 µM | Potency [5] > 92 µM | Potency [6] > 92 µM | outcome [7] | activity change, negative = cytotoxicity [8] -11.3% | Potency [9] | Potency [10]

Cc1ccc(Cl)cc1N
inactive: Potency [1] > 92 µM | Potency [2] > 92 µM | Potency [3] > 92 µM | Potency [4] > 92 µM | Potency [5] > 92 µM | Potency [6] 47.5 µM | outcome [7] | activity change, negative = cytotoxicity [8] -10.6% | Potency [9] | Potency [10]

C=C(C)C(=O)OCCCCCC
inactive: Potency [1] > 92 µM | Potency [2] > 92 µM | Potency [3] > 92 µM | Potency [4] > 92 µM | Potency [5] > 92 µM | Potency [6] > 92 µM | outcome [7] | activity change, negative = cytotoxicity [8] -2.36% | Potency [9] | Potency [10]

CCCOCC(C)OCC(C)O (stereo not given)
inactive: Potency [1] > 92 µM | Potency [2] > 92 µM | Potency [3] > 92 µM | Potency [4] > 92 µM | Potency [5] > 92 µM | Potency [6] > 92 µM | outcome [7] | activity change, negative = cytotoxicity [8] -9.53% | Potency [9] | Potency [10]

Fc1ccccc1
inactive: Potency [1] > 92 µM | Potency [2] > 92 µM | Potency [3] > 92 µM | Potency [4] > 92 µM | Potency [5] > 92 µM | Potency [6] > 92 µM | outcome [7] | activity change, negative = cytotoxicity [8] 2.48% | Potency [9] | Potency [10]

Nc1cccc([N+](=O)[O-])c1
inactive: Potency [1] > 92 µM | Potency [2] > 92 µM | Potency [3] > 92 µM | Potency [4] > 92 µM | Potency [5] > 92 µM | Potency [6] > 92 µM | outcome [7] | activity change, negative = cytotoxicity [8] -10.1% | Potency [9] | Potency [10]

CSc1ccc(C=O)cc1
inactive: Potency [1] > 92 µM | Potency [2] > 92 µM | Potency [3] > 92 µM | Potency [4] > 92 µM | Potency [5] > 92 µM | Potency [6] > 92 µM | outcome [7] | activity change, negative = cytotoxicity [8] 0.565% | Potency [9] | Potency [10]

C=CC(=O)NC(C)C
inactive: Potency [1] > 92 µM | Potency [2] > 92 µM | Potency [3] > 92 µM | Potency [4] > 92 µM | Potency [5] > 92 µM | Potency [6] > 92 µM | outcome [7] | activity change, negative = cytotoxicity [8] 4.17% | Potency [9] | Potency [10]

Cc1ccc(S(=O)(=O)NC2CCCCC2)cc1
inactive: Potency [1] > 92 µM | Potency [2] > 92 µM | Potency [3] > 92 µM | Potency [4] > 92 µM | Potency [5] > 92 µM | Potency [6] > 92 µM | outcome [7] | activity change, negative = cytotoxicity [8] -19.2% | Potency [9] | Potency [10]
